# Data reported in PubChem BioAssay AID1461 (National Center for Advancing Translational Sciences (NCATS), 2008).
# Hit rate of the full screen: of about 220,000 compounds, about 2,300 (1%) were called active. Entries that show only a call come without a potency. Inconclusive results (about 6%) are left out. The sample as a whole holds a higher share of actives than the screen did. Values without a mark were called inactive. The call rests on the fitted dose curve; in most records, active means well fitted inhibition curve with a large enough effect; inconclusive means small, poorly fitted or top-dose-only effect, or effect the other way; inactive means no such curve, though single readings can be large or run the other way.
# Target: Neuropeptide S receptor (Homo sapiens) (UniProt Q6W5P4)
# Experiment: qHTS Assay for Antagonists of the Neuropeptide S Receptor: cAMP Signal Transduction; further: nearly all actives have a fitted effect of over 50% in size
# Settings: CHO-NPSR cells, cAMP TR-FRET, antagonist mode; series mostly up to 38.3 µM
# Source text: NIH Chemical Genomics Center [NCGC] NIH Molecular Libraries Probe Production centers Network [MLPCN] MLPCN Grant: X01-DA026210-01 Assay Submitter (PI): Heilig, Markus Alexander NCGC Assay Overview: Neuropeptide S receptor (NPSR), previously known as GPR154, is a recently de-orphanized G protein coupled receptor. Its endogenous ligand is the 20 amino acids peptide Neuropeptide S (NPS). […] NPS and its receptor are found in various tissues. Specifically they are highly expressed in brain areas that have been implicated in modulation of arousal, stress and anxiety. Central administration of NPS in mice produces an unusual profile of activity by inducing wakefulness and arousal, while at the same time suppressing anxiety. Therefore, NPSR may represent a novel drug target for the treatment of sleep and anxiety disorders. To identify NPSR antagonists, we developed a cell-based cAMP assay. NPS can stimulate the production of cAMP in Chinese hamster ovary cells stably expressing NPS receptor. This change in intracellular cAMP level can be detected by a homogeneous LANCE cAMP assay based on the TR-FRET (time resolved fluorescence resonance energy transfer) between a europium-labeled cAMP tracer complex and a cAMP-specific antibody labeled with Alexa Fluor 647. The europium-labeled cAMP tracer complex is formed by the tight interaction between Biotin-cAMP (b-cAMP) and streptavidin labeled with Europium-W8044 chelate (Eu-SA). Light pulse at 320 nm excites the europium of the cAMP tracer and the energy emitted is transferred to the Alexa molecule bound to the cAMP antibody, generating a TR-FRET signal at 665 nm. Residual energy from the europium will produce a light at 620 nm. The native unlabeled cAMP from cell lysates competes with the europium-cAMP tracer for antibody binding and reversely reduces the emission signal of Alexa by interrupting FRET between the two labeled molecules. Both emission signals from the FRET donor (620 nm) and the acceptor (665 nm) can be detected by a plate reader in the TRF mode. Expression of result in fluorescence ratio (665 nm/620 nm) helps to normalize differences due to cell density and reagent dispensing. This assay was successfully optimized to a 1536-well plate format.
# NCGC Assay Protocol Summary: A Chinese hamster ovary (CHO) cell line stably expressing the NPS receptor (CHO-NPSR) was obtained from Dr. Heilig lab at NIAAA and maintained in F-12 Kaighn's media (Invitrogen, Carlsbad, CA, 21127) supplemented with 10 % FBS, 100 units/ml penicillin, 100 ug/ml streptomycin and 250 ug/ml geneticin at 37C, 5% CO2 in a humidified atmosphere. Before the assay, aliquots of cells were frozen and stored at -135C. The assay was performed in 1536-well format. Data are reported for both the ratio of the two emission wavelengths, and also for the component 'donor' channel, Em2=620. Data were normalized to the controls for basal activity (DMSO only) and 100% inhibition (No NPS control). IC50 values were determined from concentration-response data modeled with the standard Hill equation. NPS 1536-well assay protocol: (1) Fresh or frozen CHO-NPSR cells were suspended in F-12 Kaighn's media supplemented with 10 % FBS, 100 units/ml penicillin and 100 ug/ml streptomycin. Cells were plated at 4 ul/well (1200 cells) to white, tissue culture treated 1536-well plates, and then cultured at 37C, 5 % CO2 for 16 to 30 hours. (2) Add 23 nl/well of compound in DMSO solution. The final titration for each compound was between 0.6 nM and 46 uM. (3) Add 1 ul of stimulation reagent (1X HBSS buffer, 5 mM HEPES, 0.1% BSA, 500 uM RO-201724 (Sigma-Aldrich, B8279), 1.5% Alexa 647-labeled anti-cAMP antibody (from Perkin Elmer), 100 nM NPS) (4) Incubation at 37C, 5 % CO2 for 60 min. (5) Add 1 ul/well detection reagent. Detection reagent was prepared by adding biotin labeled cAMP (4%), streptavidin labeled with Europium-W8044 chelate (1.33%) and TritonX-100 (1%) to detection buffer. […]
# Potency means the concentration at half of the fitted maximal effect.
# Chain of Neuropeptide S receptor (Homo sapiens) (Q6W5P4 whole entry, looked up): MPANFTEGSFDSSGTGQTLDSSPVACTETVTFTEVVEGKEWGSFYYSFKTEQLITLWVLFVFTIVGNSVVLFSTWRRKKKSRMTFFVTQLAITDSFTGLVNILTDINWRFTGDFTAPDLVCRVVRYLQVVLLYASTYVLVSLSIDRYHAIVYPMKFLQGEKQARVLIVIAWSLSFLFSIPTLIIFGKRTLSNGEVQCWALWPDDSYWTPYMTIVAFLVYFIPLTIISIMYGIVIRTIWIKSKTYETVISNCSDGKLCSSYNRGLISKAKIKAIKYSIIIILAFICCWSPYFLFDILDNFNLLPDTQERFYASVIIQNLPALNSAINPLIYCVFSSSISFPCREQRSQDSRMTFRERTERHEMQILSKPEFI
SMILES,Potency,"activity change, negative = inhibition"
Cc1cccn2c(CNCC(C)Oc3cccnc3)c(C(=O)N3CCOCC3)nc12 (stereo unspecified),inactive,
Oc1[nH]c2ccc(Br)cc2c1N=Nc1nn[nH]n1,inactive,
CC(=O)O[C@]1(C(C)=O)CC[C@H]2[C@@H]3C=C(C)C4=CC(=O)CC[C@]4(C)[C@H]3CC[C@@]21C,3.98 µM (active),
O=C1CCC(=O)N(O)CCCCCNC(=O)CCC(=O)N(O)CCCCCNC(=O)CCC(=O)N(O)CCCCCN1,inactive,
O=C(CNCc1cccs1)Nc1cc(S(=O)(=O)N2CCCC2)ccc1Cl,inactive,
COCCn1c(CN(Cc2ccccc2)Cc2ccccc2)nc2c1c(=O)n(C)c(=O)n2C,,-20.7% [at 46.1 µM]
Cc1ccccc1OCC(=O)Nc1ccc(N2CCN(C(=O)C(C)C)CC2)c(Cl)c1,12.6 µM (active),
COC(=O)c1cc(NC(=O)c2ccco2)ccc1N1CCOCC1,inactive,
Cc1ccc(S(=O)(=O)/N=C(/NC(=S)Nc2c(C)n(C)n(-c3ccccc3)c2=O)c2ccccc2)cc1,inactive,
O=c1ccnc(Nc2ccc(Cl)cc2)[nH]1,,1.3% [at 7.67 µM]
Cc1cccn2c(=O)c(/C=C3\SC(=S)N(CC(C)C)C3=O)c(NCCCOC(C)C)nc12,inactive,
C=CCn1c(N)c(C(=O)OCC(C)C)c2nc3ccccc3nc21,inactive,
O=C(CC(O)(C(F)(F)F)C(F)(F)F)Nc1ccc(Cl)c(Cl)c1,6.31 µM (active),
CCC(=O)NCCc1nc2ccccc2n1CC,inactive,
CC(OC(=O)c1ccc(NS(=O)(=O)c2ccc3[nH]c(=O)[nH]c3c2)cc1)C(=O)Nc1cccc(Cl)c1Cl (stereo unspecified),inactive,
Cc1ccc2nc(-c3cccc(Br)c3)cc(C(=O)Nn3cnnc3)c2c1,inactive,
NC(=S)Nc1c(Cl)cccc1Cl,,7.17% [at 7.67 µM]
O=C(CCCl)Nc1ccc(S(=O)(=O)NCc2ccco2)cc1,inactive,
O=C(NCc1cccs1)c1cc(-c2ccccn2)nc2ccc(Br)cc12,10 µM (active),
CCc1nnc(NS(=O)(=O)c2ccc(NC(=S)NC(=O)c3cccs3)cc2)s1,inactive,
CSc1c(SCc2ccccc2)cnn(Cc2ccccc2)c1=O,10 µM (active),
C=CCNC(=O)CSc1nc2scc(-c3ccco3)c2c(=O)n1CC=C,inactive,
CC(=O)NCc1ccc(S(=O)(=O)NC2CCN(Cc3ccccc3)CC2)cc1,inactive,
COc1ccc(Br)c2c1C(=O)CC2,inactive,
Cc1ccc(SC(CC(=O)c2ccc(C(C)(C)C)cc2)C(=O)O)cc1 (stereo unspecified),10 µM (active),
CC1=NNC(=O)C1CCC(=O)N/N=C(\C)c1ccc(Cl)cc1 (stereo unspecified),inactive,

SMILES,Potency,"activity change, negative = inhibition"
Nc1ccc(N=Nc2ccccc2Cl)c(N)n1,inactive,
O=C(Nc1ccc2c(c1)OCCO2)c1ccoc1,inactive,
C/C(=N/OC(=O)c1c(-c2c(F)cccc2Cl)noc1C)c1cnccn1,inactive,
O=C(Cn1nnc(N2CCCCC2)n1)c1ccc(Cl)c(Cl)c1,inactive,
O=c1c2cc(-c3ccccc3)sc2nc2n1N=C(c1cccs1)CS2,inactive,
COc1cc2c(cc1OC)C(/C=C/c1ccco1)=NCC2,inactive,
COc1ccc(Nc2cc(Cl)ccc2C(=O)O)cn1,inactive,
COC(=O)c1cn(C(=O)c2ccc(Cl)cc2)c2ccccc12,inactive,
COc1ccc(C2/C(=C(/O)c3ccccc3)C(=O)C(=O)N2c2ncccn2)cc1OC (stereo unspecified),inactive,
CCCc1ccc(OCc2ccc(C(=O)N/N=C/c3cccc([N+](=O)[O-])c3)o2)c(OC)c1,10 µM (active),
COc1cccc(Nc2nc(N)c([N+](=O)[O-])c(NCc3ccco3)n2)c1,inactive,
COc1cc(/C=C2/C(=O)NN(c3ccc(F)cc3)C2=O)cc([N+](=O)[O-])c1O,inactive,
Cc1ccc(CSc2nnc(-c3cnccn3)n2C)cc1,inactive,
Cc1ccc(NNC(=O)c2cccs2)cc1Cl,inactive,
COc1ccccc1C1/C(=C(/O)c2ccc(OC(C)C)cc2)C(=O)C(=O)N1c1cc(C)on1 (stereo unspecified),inactive,
COC(=O)c1ccc(COc2ccc(/C=N/NC(=O)C(=O)Nc3ccc(OC)cc3)cc2OC)o1,inactive,
COc1cc(NC(=O)COc2ccccc2Cl)ccc1NC(=O)C(C)C,inactive,
CC1CCCCC1NC(=O)/C(C#N)=C/C=C/c1ccccc1[N+](=O)[O-] (stereo unspecified),10 µM (active),
Cc1ccc(C)c(S(=O)(=O)N2CC(=O)Nc3ccccc32)c1,inactive,
CC(NCc1ccccc1OC1CCCC1)c1ccccc1 (stereo unspecified),inactive,
O=C(CC(=O)Nc1ccc(Cl)c(Cl)c1)N/N=C/c1ccc(O)cc1,inactive,
CCC(C)NC(=O)c1c(N)n(/N=C/c2cccs2)c2nc3ccccc3nc12 (stereo unspecified),inactive,
O=C(Cn1cnc2cc([N+](=O)[O-])ccc2c1=O)NC(=O)NCc1ccccc1,inactive,
O=C(Cc1nc2ccccc2[nH]c1=O)c1ccc(Cl)cc1,inactive,
O=S(=O)(c1ccc(F)cc1)N1CC=C(c2ccccc2)CC1,,-0.503% [at 7.67 µM]
